Drawing on PubChem BioAssay, this text covers composite z-score and z-score for 13 compounds.

Activity calls are given as the source filed them.

The test system of assay [1] is Plasmodium falciparum Sir2 (PF13_0152, Sir2A). Nature of the assay: Plasmodium falciparum Sir2A binding compounds – biochemical, small-molecule microarray, 635 nm fluorescence, primary screen (AID 1098).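 Note: score merges spot fluorescence intensity with its signal-to-noise ratio.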 The note with it: fluorescence 635 nm, higher = more signal.
Assay [2] is described as follows: probe aDKK1 binding to arrayed compounds – biochemical, biotinylated probe, 635/667 nm fluorescence, primary screen (AID 1099).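 Note: score merges 667nm spot fluorescence with signal to noise across triplicate slides; reference of the scale not given here.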 The settings on record: small-molecule microarray, higher = more signal.
Assay [3] can be described thus: probe aCHRDL2 binding to arrayed compounds – biochemical, biotinylated probe, 635/667 nm fluorescence, primary screen (AID 1100). The note with it: small-molecule microarray, higher = more signal.
A short description of assay [4]: change in splice reporter luminescence, either direction, cell-based, HEK293, spliceosome inhibition project, primary screen (AID 1101).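 Note: HEK293 cells carrying a splicing-competent luciferase reporter gene; test concentration not given here.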 The settings on record: HEK293 splicing luciferase reporter, 24 h, higher = more signal, called active from +8 up or from −8 down. Background: A reporter such as luciferase makes a cellular process visible.
For assay [5], the target named is Fibroblast growth factor 10 (Homo sapiens) (UniProt O15520). As to the kind of experiment: compounds binding fibroblast growth factor 10 – biochemical, small-molecule microarray, 635 nm fluorescence, primary screen (AID 1102). The note with it: FGF10 binding, fluorescence 635 nm, higher = more signal.
Chain of Fibroblast growth factor 10 (Homo sapiens) (O15520 whole entry, looked up): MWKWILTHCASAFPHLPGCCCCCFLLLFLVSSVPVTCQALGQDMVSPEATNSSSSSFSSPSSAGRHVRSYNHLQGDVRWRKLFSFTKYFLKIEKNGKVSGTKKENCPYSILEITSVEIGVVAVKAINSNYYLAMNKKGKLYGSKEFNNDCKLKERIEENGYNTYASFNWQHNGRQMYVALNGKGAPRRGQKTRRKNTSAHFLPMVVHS
Assay [6] relates to glycogen synthase kinase-3 (GSK3A per assay name; protocol says GSK3B). As to the kind of experiment: compounds binding glycogen synthase kinase-3 – biochemical, small-molecule microarray, 635 nm fluorescence, GSK3A, primary screen (AID 1103). Note: the record names both GSK3A and GSK3B. The settings on record: fluorescence 635 nm, higher = more signal.
The target in assay [7] is Epidermal growth factor receptor (Homo sapiens) (UniProt P00533). Nature of the assay: compounds binding epidermal growth factor receptor – biochemical, small-molecule microarray, 635 nm fluorescence, primary screen (AID 1104).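 Note: score merges 667 nm emission intensity with spot signal to noise over triplicate slides.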 The note with it: EGFR binding, higher = more signal.
Chain of Epidermal growth factor receptor (Homo sapiens) (P00533 whole entry, looked up): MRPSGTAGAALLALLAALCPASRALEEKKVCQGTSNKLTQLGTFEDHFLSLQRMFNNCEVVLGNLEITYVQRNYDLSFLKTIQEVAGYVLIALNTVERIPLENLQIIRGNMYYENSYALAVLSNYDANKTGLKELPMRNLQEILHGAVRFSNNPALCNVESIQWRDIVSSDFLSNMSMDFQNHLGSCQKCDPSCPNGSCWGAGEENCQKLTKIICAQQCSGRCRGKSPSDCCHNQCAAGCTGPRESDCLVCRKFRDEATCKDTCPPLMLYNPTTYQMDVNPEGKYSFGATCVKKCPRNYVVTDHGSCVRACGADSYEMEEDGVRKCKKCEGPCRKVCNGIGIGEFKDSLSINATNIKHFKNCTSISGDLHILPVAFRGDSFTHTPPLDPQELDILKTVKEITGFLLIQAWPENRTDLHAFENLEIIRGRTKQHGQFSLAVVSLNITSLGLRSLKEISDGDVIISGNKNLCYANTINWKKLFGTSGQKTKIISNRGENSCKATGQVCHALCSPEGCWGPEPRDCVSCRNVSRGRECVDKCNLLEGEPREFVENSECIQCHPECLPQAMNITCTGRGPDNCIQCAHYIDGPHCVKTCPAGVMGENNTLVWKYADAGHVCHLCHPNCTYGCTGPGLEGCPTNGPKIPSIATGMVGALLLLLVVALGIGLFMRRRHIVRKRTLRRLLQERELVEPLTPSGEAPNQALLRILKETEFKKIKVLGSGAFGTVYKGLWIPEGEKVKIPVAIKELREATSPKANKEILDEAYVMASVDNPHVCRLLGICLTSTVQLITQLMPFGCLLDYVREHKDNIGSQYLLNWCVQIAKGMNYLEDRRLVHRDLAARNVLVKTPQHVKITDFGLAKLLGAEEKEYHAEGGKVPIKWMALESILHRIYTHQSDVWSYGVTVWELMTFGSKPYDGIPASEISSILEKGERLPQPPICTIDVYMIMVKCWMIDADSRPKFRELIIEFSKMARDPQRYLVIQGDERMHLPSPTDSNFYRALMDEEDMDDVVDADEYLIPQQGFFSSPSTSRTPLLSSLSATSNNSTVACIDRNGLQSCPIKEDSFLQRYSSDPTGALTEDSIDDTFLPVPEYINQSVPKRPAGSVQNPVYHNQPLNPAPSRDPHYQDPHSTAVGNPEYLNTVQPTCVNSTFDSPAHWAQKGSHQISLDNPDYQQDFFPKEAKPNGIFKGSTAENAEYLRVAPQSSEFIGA
Assay [8] addresses Follistatin-related protein 3 (Homo sapiens) (UniProt O95633). Nature of the assay: compounds binding follistatin-related protein 3 – biochemical, small-molecule microarray, 635 nm fluorescence, primary screen (AID 1105).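 Note: score merges emission near 667 nm and signal to noise per printed spot across three slides.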 The settings on record: FSTL3 binding, higher = more signal.
For assay [9], the target named is Dickkopf-related protein 1 (Homo sapiens) (UniProt O94907). Nature of the assay: small molecules binding DKK1 protein – biochemical, small-molecule microarray, 635 nm fluorescence scan, primary screen (AID 1106).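 Note: score merges emission near 667 nm with signal to noise over three replicate slides.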 The note with it: higher = more signal.
Chain of Dickkopf-related protein 1 (Homo sapiens) (O94907 whole entry, looked up): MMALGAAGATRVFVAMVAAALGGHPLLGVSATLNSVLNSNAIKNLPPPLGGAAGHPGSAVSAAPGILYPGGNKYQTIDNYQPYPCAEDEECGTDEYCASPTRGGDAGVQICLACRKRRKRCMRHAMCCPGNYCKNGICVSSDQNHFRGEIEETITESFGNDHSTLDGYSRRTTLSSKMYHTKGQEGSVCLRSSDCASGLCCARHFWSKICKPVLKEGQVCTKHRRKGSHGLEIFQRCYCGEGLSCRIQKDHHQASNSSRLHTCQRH
Assay [10] concerns Inhibin beta A chain (activin A). Nature of the assay: small molecules binding activin A – biochemical, small-molecule microarray, 635 nm fluorescence scan, primary screen (AID 1107).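 Note: mouse activin A protein probed at 4.33 µg/mL on printed slides; score merges bound-protein fluorescence near 667 nm with spot signal-to-noise.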 The note with it: INHBA, higher = more signal.

Chain of Follistatin-related protein 3 (Homo sapiens) (O95633 whole entry, looked up): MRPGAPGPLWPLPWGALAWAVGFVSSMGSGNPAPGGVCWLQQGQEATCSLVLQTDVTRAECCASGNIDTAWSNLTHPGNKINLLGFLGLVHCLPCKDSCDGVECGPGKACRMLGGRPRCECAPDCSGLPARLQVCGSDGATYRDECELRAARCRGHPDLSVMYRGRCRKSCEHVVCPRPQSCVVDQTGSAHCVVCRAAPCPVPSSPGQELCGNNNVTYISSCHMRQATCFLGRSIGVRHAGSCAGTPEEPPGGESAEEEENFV

`CC(C)C(=C=CC[C@H](O)c1cccc(OCCO)c1)C[C@H](O)c1ccccn1`: the composite z-score was 0.406 in assay [1]; -0.326 in assay [2]; -0.253 in [3]; 0.722 in assay [5]; 0.476 in [6]; -0.387 in assay [7]. In addition, the composite z-score was 0.339 in assay [8], -0.15 in [9] and 0.409 in assay [10]. In addition, in [4], the z-score was -0.779 (inactive).

With `CCCCN1CC=CC23O[C@@H]4/C=C\CCC(C)OC(=O)C4[C@H]2C(=O)N(CCO)[C@@H]3C1=O` (stereo not given in full), the composite z-score is 1.38 in [1]; -0.218 in assay [2]; 0.64 in assay [3]; -1.17 in [5]; -0.415 in assay [6]; -0.652 in assay [7]. The composite z-score in assay [8] was -0.0882; in assay [9], -0.231; in assay [10], 1.19. Also, the z-score in [4] was 0.267 (inactive).

Take `C=CCOC(=O)[C@H]1[C@@H]2C(=O)O[C@@H](c3ccccc3)[C@@H](c3ccccc3)N2[C@@H](c2ccc(OCCOC(=O)[C@H]3C[C@H]4C(=O)NCC(=O)N4[C@H]3c3ccc(O)cc3)cc2)[C@]12C(=O)Nc1ccccc12`: the composite z-score in assay [1] came out at 1.33; in assay [2] it was 0.101; in assay [3] it was 0.116; in [5], 1.28; in [6] it was 1.3; in assay [7], 0.756. In addition, the figures for the composite z-score in [8], in assay [9] and in [10] were 1.23, 0.974 and 0.511, respectively. In assay [4], the z-score is 0.417 (inactive).

Consider `C=C(C(=O)CC[C@@H](OC(=O)c1ccccc1-c1ccccc1C(=O)O)c1ccc(CO)o1)C(C)C`, for which the composite z-score in assay [1] was 1.07; in assay [2], -0.258; in [3] it was -0.532; in [5], 1.51; in [6] it was 0.913; in assay [7], -0.132. Further, the composite z-score in assay [8] was 0.648; in [9], 1.12; in [10] it was 0.927. For the same compound, in assay [4], the z-score is 0.88 (inactive).

`O=C1O[C@H](c2ccccc2)[C@H](c2ccccc2)N2[C@H]1[C@@H](C(=O)N1CCN(c3ncccn3)CC1)[C@]1(C(=O)Nc3ccc(C#CC4(O)CCCCCC4)cc31)[C@H]2c1ccc(O)cc1`: the composite z-score in assay [1] was 1.54; in assay [2], 0.111; in assay [3] it was -0.156; in assay [5] it was 0.989; in [6], 1; in assay [7], 0.241. Moreover, the composite z-score turned out to be 0.764 in assay [8], 0.185 in assay [9] and 0.0022 in assay [10]. Besides, in [4], the z-score is -0.262 (inactive).

Regarding `C[C@]1(C(=O)O)c2ccccc2C(=O)N(Cc2cc(C(F)(F)F)cc(C(F)(F)F)c2)[C@H]1c1ccc(CO)cc1`, the composite z-score in assay [1] was -0.822; in assay [2], 0.324; in [3], 0.55; in assay [5], -0.04; in [6], -0.25; in [7], -0.641. Besides, the composite z-score in [8] was 0.142; in assay [9], 0.123; in assay [10], 0.41. In assay [4], the z-score is 0.487 (inactive).

On to `COC(=O)c1ccc(OC)c(/C=C\CC(OC(=O)c2ccncc2)c2ccccc2)c1` (stereo not given), for which the composite z-score in assay [1] was -0.475; in assay [2], -0.367; in [3], -0.43; in assay [5] it was 0.377; in assay [6], 0.058; in assay [7], 1.09. Also, the composite z-score in [8] stood at 0.891; in [9], 0.631; in assay [10] it was 1.61. In addition, in assay [4], the z-score was -2.07 (inactive).

For the compound `COC(=O)[C@@]1(Cc2ccccc2)[C@H]2c3cc(C(=O)N(C)C)n(Cc4ccc(Cl)c(C(F)(F)F)c4)c3C[C@H]2CN1C(=O)c1ccccc1`, the composite z-score in assay [1] amounted to 0.685; in [2] it was 0.841; in assay [3], 1.02; in assay [5], 1.37; in assay [6] it was 1.31; in assay [7], 0.603. The composite z-score in [8] stood at 1.45; in assay [9], 0.283; in assay [10], 1.29. For the same compound, in [4], the z-score is -1.45 (inactive).

Take `CCN1C(=O)C2CC(=O)C3C(CN(S(=O)(=O)c4ccc(C)cc4)C3c3ccc(C)cc3)C2C1=O` (stereo not given): the composite z-score is 0.959 in [1]; 0.972 in assay [2]; 0.882 in assay [3]; 0.193 in assay [5]; 0.338 in assay [6]; -0.483 in [7]. The composite z-score in assay [8] was -0.167; in assay [9] it was -0.295; in assay [10], 1.15. In addition, in assay [4], the z-score is -0.106 (inactive).

Turning to `COC(=O)[C@]1(Cc2ccccc2CN=[N+]=[N-])N=C(c2ccc(OCCCO)cc2)O[C@@H]1c1ccccc1N=[N+]=[N-]`, the composite z-score in [1] is 0.973; in assay [2], -0.507; in assay [3], 0.172; in assay [5], 0.267; in [6], 0.135; in [7], -0.296. The composite z-score in [8] was -0.332; in assay [9] it was -0.268; in assay [10] it was 1.08. The z-score in assay [4] is -0.346 (inactive).

`CCCCC=C[C@@H](NC(=O)C(C)(C)C)c1ccccc1`: the composite z-score in [1] worked out at 0.641; in [2] it was 0.715; in assay [3], 0.609; in [5], 0.548; in assay [6] it was 1.25; in assay [7], 0.357. Besides, the composite z-score in assay [8] amounted to 0.508; in [9], 0.15; in assay [10], 0.173. Besides, the z-score in assay [4] is 0.41 (inactive).

For `[N-]=[N+]=Nc1ccccc1C[C@]1(C(N)=O)COC(c2ccc(OCCCO)cc2)=N1`, the composite z-score is 0.219 in assay [1]; 1.07 in assay [2]; 1.04 in assay [3]; -0.128 in [5]; -0.51 in assay [6]; -0.969 in assay [7]. Besides, the composite z-score was -1.16 in [8], -1.18 in assay [9] and 1.13 in [10]. The z-score in assay [4] is -0.32 (inactive).

Consider `CC(C)c1ccc(NN2C(C(O)C3CCCCC3)C=CC3C(=O)N(c4ccccc4)C(=O)C32)cc1` (stereo not given), for which the composite z-score is 1.4 in [1]; 0.929 in assay [2]; 1.11 in assay [3]; 0.802 in assay [5]; 1.24 in assay [6]; 0.478 in [7]. Also, the composite z-score amounted to 1.11 in assay [8], 0.794 in assay [9] and 0.874 in assay [10]. Besides, the z-score in [4] is 0.194 (inactive).
